The supplement of paper PMC12339681
Structures can show the parent of a compound that is named as a salt.

Each compound was assayed on PBMC-derived induced microglia-like cells (piMGLC) (assay: synaptosome phagocytic index relative to DMSO control (fraction of DMSO); higher = more phagocytosis). Conditions: concentration: 10 uM (2 uM for compounds listed in Table S2); pretreatment time: 24 h; assay time: 3 h.
Compound `CC(C)(C)C(=O)NCCCC(=O)O` [Pivagabine] has a synaptosome phagocytic index of 0.829. Compound `CN/C(=N\CCSCc1nc[nH]c1C)NC#N` [Cimetidine] has a synaptosome phagocytic index of 1.07. `CN1C(=O)[C@@H](NC(=O)c2n[nH]c(Cc3ccccc3)n2)COc2ccccc21` showed a synaptosome phagocytic index of 1.15. Work on `C[C@]12C=CC(=O)C=C1CC[C@@H]1[C@@H]2C(=O)C[C@@]2(C)[C@H]1CC[C@]2(O)C(=O)CO` [Prednisone] yielded a synaptosome phagocytic index of 0.718. Compound `CC(C)(C)CCN1C[C@@H]2C(CNC(=O)c3cc(Cl)cc(Cl)c3)[C@@H]2C1` (some centres undefined) has a synaptosome phagocytic index of 0.191. Work on `CCc1cc2c(cc1N1CCC(N3CCOCC3)CC1)C(C)(C)c1[nH]c3cc(C#N)ccc3c1C2=O` [Alectinib] yielded a synaptosome phagocytic index of 0.538. `NS(=O)(=O)Cc1noc2ccccc12` [Zonisamide] showed a synaptosome phagocytic index of 0.742. `CCCCCCCC(=O)c1c(O)cc(O)cc1CC(=O)OCC` [Cytosporone_B] gave a synaptosome phagocytic index of 0.114. With `COc1ccc(OCCN2CCN(C(=O)c3cc4ccccc4[nH]3)CC2)cc1` the synaptosome phagocytic index was 1.22. Work on `CCN(CC)C(=O)[C@@]1(c2ccccc2)C[C@H]1CN` [Milnacipran_((1S-cis)_hydrochloride)] yielded a synaptosome phagocytic index of 0.67. `CCC(C)n1ncn(-c2ccc(N3CCN(c4ccc(OCC5COC(Cn6cncn6)(c6ccc(Cl)cc6Cl)O5)cc4)CC3)cc2)c1=O` (centres undefined) [Itraconazole] gave a synaptosome phagocytic index of 0.377. `C[C@@H](C(=O)O)c1ccc(-c2ccccc2)c(F)c1` [Tarenflurbil] was tested, and the synaptosome phagocytic index was 1.11. Work on `COc1cc(C(=O)NCc2ccc(OCCN(C)C)cc2)cc(OC)c1OC` [Trimethobenzamide_hydrochloride] yielded a synaptosome phagocytic index of 1.24. `C=CC(=O)Nc1cc(Nc2nccc(-n3cc(CN(C)C)c(-c4ccccc4)n3)n2)c(OC)cc1N1CCOCC1` [Lazertinib] gave a synaptosome phagocytic index of 0.0589.
